# Measurements as given in PubChem BioAssay.
# Calls of active or inactive are those of the source.
# What was measured:
# [1] = small molecules captured by biotinylated probe aFSTL3 – biochemical, small-molecule microarray, fluorescence 635/667, stem cell growth factor project, primary screen (AID 1064); settings: higher = more signal;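 also: measures binding of the biotinylated anti-FSTL3 antibody to printed compounds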
# [2] = binders from COS7 lysate, DM2A8 probe, primary screen, torsin A project, cell lysate, small-molecule microarray, fluorescence 635/667 (AID 1065); settings: higher = more signal, COS7 lysate expressing mutant human TOR1A
# [3] = small molecules captured by biotinylated probe aFGF2 – biochemical, small-molecule microarray, fluorescence 635/667, stem cell growth factor project, primary screen (AID 1067); settings: higher = more signal;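 also: measures binding of biotinylated aFGF2 protein to printed compounds on slides; z-score merges feature fluorescence and signal-to-noise across triplicate slides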
# [4] = small molecules captured by biotinylated probe aFGF10 – biochemical, small-molecule microarray, fluorescence 635/667, stem cell growth factor project, primary screen (AID 1071); settings: higher = more signal;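 also: score merges 667 nm spot intensity and signal to noise from triplicate slides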
# [5] = target: Neurogenic locus notch homolog protein 2 (Homo sapiens) (UniProt Q04721); assay: small molecules binding Notch2 protein – biochemical, small-molecule microarray, 635 nm fluorescence, stem cell growth factors, primary screen (AID 1073); settings: higher = more signal
# [6] = target: Pro-neuregulin-1, membrane-bound isoform (Homo sapiens) (UniProt Q02297); assay: small molecules binding neuregulin-1 protein – biochemical, small-molecule microarray, fluorescence 635/667, psychiatric disease protein project, primary screen (AID 1075); settings: NRG1 binding, 635 nm fluorescence, higher = more signal;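 also: score combines 667 nm spot fluorescence with signal to noise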
# Chain of Pro-neuregulin-1, membrane-bound isoform (Homo sapiens) (Q02297 whole entry, looked up, the tested form may be a part, canonical isoform): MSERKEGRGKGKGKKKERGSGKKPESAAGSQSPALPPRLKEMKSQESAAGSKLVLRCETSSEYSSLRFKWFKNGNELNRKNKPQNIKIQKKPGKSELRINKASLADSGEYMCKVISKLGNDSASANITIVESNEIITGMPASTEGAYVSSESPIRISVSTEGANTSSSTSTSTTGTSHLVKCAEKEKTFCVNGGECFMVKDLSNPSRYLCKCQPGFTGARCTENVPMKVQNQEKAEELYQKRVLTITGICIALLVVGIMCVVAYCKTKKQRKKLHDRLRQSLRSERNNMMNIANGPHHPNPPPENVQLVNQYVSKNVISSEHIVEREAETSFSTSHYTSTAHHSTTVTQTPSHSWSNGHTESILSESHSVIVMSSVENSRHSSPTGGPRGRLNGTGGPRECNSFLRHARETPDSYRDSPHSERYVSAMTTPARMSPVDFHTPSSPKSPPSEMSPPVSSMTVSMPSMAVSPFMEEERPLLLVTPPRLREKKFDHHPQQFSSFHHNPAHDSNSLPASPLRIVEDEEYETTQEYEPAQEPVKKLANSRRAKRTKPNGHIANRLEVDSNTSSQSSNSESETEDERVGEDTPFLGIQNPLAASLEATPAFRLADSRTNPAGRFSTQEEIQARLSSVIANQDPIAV
# [7] = tested on: Neuregulin-1 EGF-like domain; assay: small molecules binding NRG1 EGF domain – biochemical, small-molecule microarray, 635 nm fluorescence, primary screen (AID 1081); settings: higher = more signal;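 also: binding of the protein to compounds printed on small-molecule microarray slides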
# [8] = FRG1 expression reporter modulators in myotubes – cell-based, C2C12 myotubes, firefly/Renilla luciferase, luminescence, FRG1 inhibition for FSHD, primary screen (AID 1084); settings: FRG1 promoter luciferase, higher = more signal, called active from +8 up or from −8 down
# [9] = small molecules captured by biotinylated probe aFST – biochemical, small-molecule microarray, fluorescence 635/667, stem cell growth factor project, primary screen (AID 1086); settings: higher = more signal;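 also: score merges 667 nm fluorescence with signal-to-noise of each printed compound spot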
# [10] = binders of probe aHhip on microarray, primary screen, stem cell growth factor project, biochemical, small-molecule microarray, fluorescence 635/667 (AID 1087); settings: higher = more signal;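 also: score merges spot fluorescence at 667nm with spot signal to noise ratio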
# [11] = tested on: PRMT1 (protein arginine N-methyltransferase 1); assay: small molecules binding arginine methyltransferase PRMT1 – biochemical, small-molecule microarray, 635 nm fluorescence, primary screen (AID 1088); settings: higher = more signal;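 also: binding of Prmt1 protein to compounds spotted on small-molecule microarray slides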
# [12] = growth effects on S. cerevisiae YJM789 – YJM789 clinical isolate, OD600, 24 h, basal, primary screen (AID 1089); settings: higher = more signal, called active from +8 up or from −8 down;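 also: growth of clinical yeast isolate S. cerevisiae YJM 789 seeded 1000 cells per well; test concentration not given here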
# [13] = S. pombe growth modifiers, basal conditions – strain 972, OD600, 24 h, no modulator, primary screen (AID 1090);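 also: basal condition with compound alone and no growth modifier present; test concentration not given here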; settings: S. pombe 972 growth, higher = more signal, called active from +8 up or from −8 down
# [14] = budding yeast growth modifiers under rapamycin – strain BY4716, OD600, 96 h, primary screen (AID 1091); also: test concentration not given here; settings: S. cerevisiae BY4716 + rapamycin, higher = more signal, called active from +8 up or from −8 down
# [15] = target: Torsin-1A-interacting protein 2 (Homo sapiens) (UniProt Q8NFQ8); assay: small molecules binding lysate-expressed LULL1 – cell lysate, human LULL1 lysate, 635/667 nm fluorescence, primary screen (AID 1092); settings: small-molecule microarray, hLULL1 lysate binding, 635 nm fluorescence; higher = more signal;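 also: probe is lysate of COS7 cells overexpressing human LULL1; score merges per-feature 667 nm fluorescence with signal-to-noise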
# Chain of Torsin-1A-interacting protein 2 (Homo sapiens) (Q8NFQ8 whole entry, looked up): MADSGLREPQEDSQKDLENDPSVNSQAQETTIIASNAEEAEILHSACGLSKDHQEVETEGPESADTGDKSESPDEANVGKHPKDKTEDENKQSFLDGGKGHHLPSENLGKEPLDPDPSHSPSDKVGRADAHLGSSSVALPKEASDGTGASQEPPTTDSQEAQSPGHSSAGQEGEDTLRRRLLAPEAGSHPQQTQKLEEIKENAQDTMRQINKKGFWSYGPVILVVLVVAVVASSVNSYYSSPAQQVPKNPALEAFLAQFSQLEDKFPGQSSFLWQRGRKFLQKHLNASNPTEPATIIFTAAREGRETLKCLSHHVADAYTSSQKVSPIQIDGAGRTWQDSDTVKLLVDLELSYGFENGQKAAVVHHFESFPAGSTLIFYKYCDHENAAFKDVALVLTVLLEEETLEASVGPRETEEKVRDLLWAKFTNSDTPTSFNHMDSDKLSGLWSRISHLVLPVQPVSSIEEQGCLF
# [16] = optical density change of DRC41 E. coli – strain DRC41, OD650, 24 h, E. coli filamentation project, primary screen (AID 1093);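 also: MC1000 strain lacking acrAB efflux and sulA so SOS filamentation is blocked; test concentration not given here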; settings: E. coli DRC41 growth, higher = more signal, called active from +8 up or from −8 down
# [17] = probe aLefty2 binding to arrayed compounds – biochemical, biotinylated probe, 635/667 nm fluorescence, primary screen (AID 1094); settings: small-molecule microarray, higher = more signal;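 also: score merges spot fluorescence near 667 nm with spot signal-to-noise ratio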
# [18] = tested on: Noggin (protein binding on small-molecule microarray); assay: small molecules binding Noggin protein – biochemical, 635/667 nm fluorescence, primary screen (AID 1095); settings: 635 nm fluorescence, higher = more signal;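 also: score merges 667 nm feature fluorescence with signal to noise over triplicate slides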
# [19] = target: Neurogenic locus notch homolog protein 3 (Homo sapiens) (UniProt Q9UM47); assay: small molecules binding NOTCH3 protein – biochemical, 635/667 nm fluorescence, primary screen (AID 1096); settings: small-molecule microarray, 635 nm fluorescence, higher = more signal
# Chain of Neurogenic locus notch homolog protein 3 (Homo sapiens) (Q9UM47 whole entry, looked up): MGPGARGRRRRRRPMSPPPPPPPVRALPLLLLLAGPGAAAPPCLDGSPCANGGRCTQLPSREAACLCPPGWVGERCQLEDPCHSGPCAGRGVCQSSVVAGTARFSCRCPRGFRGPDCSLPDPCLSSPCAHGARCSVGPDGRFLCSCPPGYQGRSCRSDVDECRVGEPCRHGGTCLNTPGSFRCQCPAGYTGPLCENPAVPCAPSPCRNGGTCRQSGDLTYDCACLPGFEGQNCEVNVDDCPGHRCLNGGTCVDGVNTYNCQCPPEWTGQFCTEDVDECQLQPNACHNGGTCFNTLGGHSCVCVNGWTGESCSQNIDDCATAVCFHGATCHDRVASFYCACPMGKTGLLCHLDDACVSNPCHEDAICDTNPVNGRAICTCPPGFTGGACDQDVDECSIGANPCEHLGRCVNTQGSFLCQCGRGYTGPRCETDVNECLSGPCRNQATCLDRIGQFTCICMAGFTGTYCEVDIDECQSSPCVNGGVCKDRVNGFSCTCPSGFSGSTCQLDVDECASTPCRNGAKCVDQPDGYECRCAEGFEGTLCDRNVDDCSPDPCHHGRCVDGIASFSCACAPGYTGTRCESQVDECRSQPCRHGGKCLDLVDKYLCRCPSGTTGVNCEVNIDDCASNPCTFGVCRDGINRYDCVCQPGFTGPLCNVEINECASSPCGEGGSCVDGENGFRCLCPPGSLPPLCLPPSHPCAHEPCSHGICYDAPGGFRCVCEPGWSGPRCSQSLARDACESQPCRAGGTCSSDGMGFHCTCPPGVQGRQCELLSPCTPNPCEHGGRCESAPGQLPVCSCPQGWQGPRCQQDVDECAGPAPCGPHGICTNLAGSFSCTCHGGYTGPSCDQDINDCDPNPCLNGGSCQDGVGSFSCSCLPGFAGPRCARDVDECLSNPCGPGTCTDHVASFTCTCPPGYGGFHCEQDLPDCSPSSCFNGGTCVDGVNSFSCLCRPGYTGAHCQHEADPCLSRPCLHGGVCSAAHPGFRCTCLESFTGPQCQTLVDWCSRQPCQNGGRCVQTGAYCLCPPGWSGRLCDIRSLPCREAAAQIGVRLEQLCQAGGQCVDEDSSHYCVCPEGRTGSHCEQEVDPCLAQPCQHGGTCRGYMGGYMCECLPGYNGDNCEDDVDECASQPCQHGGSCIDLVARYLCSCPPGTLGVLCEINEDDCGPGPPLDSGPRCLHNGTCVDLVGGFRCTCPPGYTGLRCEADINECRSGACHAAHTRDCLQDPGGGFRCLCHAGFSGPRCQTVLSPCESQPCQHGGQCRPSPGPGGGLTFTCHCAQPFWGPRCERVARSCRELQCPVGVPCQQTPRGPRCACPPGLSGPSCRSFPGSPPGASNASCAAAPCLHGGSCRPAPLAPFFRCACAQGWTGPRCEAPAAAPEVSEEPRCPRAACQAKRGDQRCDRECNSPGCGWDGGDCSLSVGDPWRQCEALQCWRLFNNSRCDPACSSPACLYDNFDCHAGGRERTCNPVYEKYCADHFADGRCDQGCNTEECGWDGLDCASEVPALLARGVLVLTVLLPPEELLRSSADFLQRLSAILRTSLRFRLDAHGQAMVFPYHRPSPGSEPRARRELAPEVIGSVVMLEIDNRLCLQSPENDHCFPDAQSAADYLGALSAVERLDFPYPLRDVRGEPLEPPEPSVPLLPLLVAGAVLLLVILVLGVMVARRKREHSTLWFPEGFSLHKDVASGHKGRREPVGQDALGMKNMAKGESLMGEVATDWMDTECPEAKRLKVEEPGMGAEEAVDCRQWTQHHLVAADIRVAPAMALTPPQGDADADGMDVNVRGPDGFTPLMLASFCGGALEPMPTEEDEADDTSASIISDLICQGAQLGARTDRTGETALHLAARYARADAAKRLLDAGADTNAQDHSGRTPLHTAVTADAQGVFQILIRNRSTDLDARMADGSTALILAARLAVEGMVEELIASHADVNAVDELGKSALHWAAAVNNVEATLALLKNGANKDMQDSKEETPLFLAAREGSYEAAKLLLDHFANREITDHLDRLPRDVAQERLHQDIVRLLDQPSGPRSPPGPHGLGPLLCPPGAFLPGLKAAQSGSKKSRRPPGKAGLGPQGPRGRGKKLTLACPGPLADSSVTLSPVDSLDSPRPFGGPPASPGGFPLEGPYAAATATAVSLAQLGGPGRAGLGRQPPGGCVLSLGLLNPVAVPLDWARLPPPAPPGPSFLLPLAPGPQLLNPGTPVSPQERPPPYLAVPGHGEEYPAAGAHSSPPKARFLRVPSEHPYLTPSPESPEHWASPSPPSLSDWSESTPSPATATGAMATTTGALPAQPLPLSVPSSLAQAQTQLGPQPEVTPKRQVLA
# [20] = probe aEGFR binding to arrayed compounds – biochemical, biotinylated probe, 635/667 nm fluorescence, primary screen (AID 1097); settings: small-molecule microarray, higher = more signal;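 also: probe is a biotinylated anti-EGFR antibody binding compounds printed on slides; score combines fluorescence near 667 nm and signal to noise of each spot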
SMILES,composite z-score [1],composite z-score [2],composite z-score [3],composite z-score [4],composite z-score [5],composite z-score [6],composite z-score [7],z-score [8],composite z-score [9],composite z-score [10],composite z-score [11],z-score [12],z-score [13],z-score [14],composite z-score [15],z-score [16],composite z-score [17],composite z-score [18],composite z-score [19],composite z-score [20]
C=CC[C@@]12N=C(c3ccc(OCCCO)cc3)O[C@@H]1c1ccccc1N(CCC)C2=O,0.953,-0.0868,0.0528,0.288,0.381,0.984,1.21,2.39 (inactive),0.298,-0.0645,1.55,-1.01 (inactive),-2.42 (inactive),-0.71 (inactive),3.12,1.34 (inactive),0.219,0.916,1.07,-0.108
CC(C)(C)N1CC=CC23O[C@@H]4/C=C\CCCOC(=O)C4[C@H]2C(=O)N(CCCO)[C@@H]3C1=O (stereo not given in full),0.164,-0.496,-0.203,-0.147,-0.864,1.07,1.1,0.502 (inactive),-0.582,-0.286,0.477,-1.01 (inactive),0.0214 (inactive),-0.766 (inactive),1.11,-0.282 (inactive),-0.279,-0.877,0.0017,-0.129
COc1ccc(C#Cc2ccc3c(c2)[C@]2(C(=O)N3)[C@H](C(=O)O)[C@H]3C(=O)O[C@H](c4ccccc4)[C@H](c4ccccc4)N3[C@@H]2c2ccccc2OCCO)cc1,-1.04,0.485,-0.095,0.991,1.26,0.566,1.07,0.205 (inactive),-0.515,-0.583,1.54,1.79 (inactive),0.549 (inactive),0.705 (inactive),2.2,0.969 (inactive),-0.321,0.597,1.04,0.0458
CC1CC/C=C\[C@H]2OC34C=CCN(CCN5CCOCC5)C(=O)[C@H]3N(CCCO)C(=O)[C@@H]4C2C(=O)O1 (stereo not given in full),-0.215,0.0721,-0.183,-0.0957,-0.475,-0.376,1.07,0.149 (inactive),-0.354,-0.0994,-0.536,0.236 (inactive),-0.218 (inactive),0.585 (inactive),-0.299,-0.546 (inactive),-0.21,-0.639,-0.271,-0.239
COC(=O)[C@]1(Cc2ccccc2)N=C(c2ccc(OCCCO)cc2)O[C@@H]1c1ccccc1CN=[N+]=[N-],0.278,-0.235,-0.0266,-0.214,0.582,0.718,1.29,1.48 (inactive),0.693,-0.134,1.56,0.738 (inactive),0.237 (inactive),34.8 (active),2.34,-0.156 (inactive),0.0647,0.615,0.399,-0.0967
COCCCNC(=O)[C@@]1(CCS(=O)(=O)c2ccccc2)COC(c2ccc(OCCCO)cc2)=N1,1.79,1.68,0.0177,0.529,0.874,2.3,1.28,-1.24 (inactive),1.1,-0.0296,1.36,0.134 (inactive),-0.0454 (inactive),-0.403 (inactive),3.67,1.52 (inactive),0.472,0.878,0.56,0.195
COC(=O)C(CC#Cc1ccc2c(c1)[C@]1(C(=O)N2)[C@H](c2ccccc2OCCO)N2[C@H](c3ccccc3)[C@H](c3ccccc3)OC(=O)[C@H]2[C@@H]1C(=O)N1CCc2cc(OC)c(OC)cc2C1)C(=O)OC,-0.152,0.179,-0.0087,0.382,1.15,0.834,1.3,-1.14 (inactive),0.383,-0.374,1.53,2.1 (inactive),1.13 (inactive),4.27 (inactive),3.01,0.463 (inactive),-0.174,1.08,1.09,0.0355
C=C(COC)/C(=C/C[C@H](OC(C)=O)c1ccccc1OCCO)c1cc(C(=O)OC)ccc1OC,-0.398,0.275,-0.0948,1.05,-0.738,0.727,1.28,0.181 (inactive),0.318,-0.0003,1.48,0.909 (inactive),-0.662 (inactive),-0.16 (inactive),1.76,0.952 (inactive),-0.0928,0.485,0.372,-0.0815
O=C1O[C@@H](c2ccccc2)[C@@H](c2ccccc2)N2[C@@H](c3ccccc3OCCO)[C@]3(C(=O)Nc4ccc(C#CCCO)cc43)[C@@H](C(=O)NC[C@H](O)c3ccccc3)[C@H]12,0.13,1.2,0.277,0.0012,0.381,1.63,1.36,-2.14 (inactive),0.372,0.192,1.54,2.3 (inactive),-1.71 (inactive),4.29 (inactive),3.29,0.535 (inactive),1.07,1.37,0.944,0.506
COc1cc(CO)cc(I)c1O[C@H]1C=C(C(=O)NCCO)C[C@@H](NC2CCCCCC2)[C@@H]1O,-0.606,0.174,-0.0114,0.998,0.618,-0.0274,0.716,0.999 (inactive),-0.0564,-0.0994,1.53,0.543 (inactive),-8.18 (active),-0.397 (inactive),1.86,1.37 (inactive),-0.166,1.22,1.01,-0.0564
CCCC[C@H]1OB(O)C[C@H]2C1=C(COc1ccccc1)C[C@H]1C(=O)C=CC(=O)[C@H]12,-0.315,0.351,-0.0503,0.603,0.489,0.169,0.19,-1.1 (inactive),0.23,0.316,1.07,0.426 (inactive),-3.31 (inactive),-0.241 (inactive),0.258,1.78 (inactive),-0.377,0.592,1.03,-0.0007
CC(C)(C)N1CC=CC23O[C@@H]4C=CCCOC(=O)C4[C@H]2C(=O)N(CCCCCCO)[C@@H]3C1=O (stereo not given in full),-0.0477,-1.39,-0.0628,0.0493,-0.615,1.36,1.56,0.908 (inactive),-0.0273,-0.236,0.647,-0.0623 (inactive),-0.563 (inactive),0.352 (inactive),3.16,-0.2 (inactive),-0.171,-0.679,0.123,-0.238
C=CCOC(=O)[C@@H]1[C@H]2C(=O)O[C@H](c3ccccc3)[C@H](c3ccccc3)N2[C@H](c2ccc(OCCOC(=O)[C@H]3C[C@H]4C(=O)N[C@@H](CCCCN(C)C)C(=O)N4[C@H]3c3ccc(O)cc3)cc2)[C@@]12C(=O)Nc1ccc(I)cc12,-0.139,1.43,-0.0583,0.454,-0.0871,0.655,1.33,0.921 (inactive),0.166,0.0373,1.53,1.16 (inactive),-2.52 (inactive),1.35 (inactive),2.68,-1.27 (inactive),-0.0686,1.93,1.1,-0.0487
C=CCN1Cc2ccccc2[C@H]2OC(c3ccc(OCCCO)cc3)=N[C@@]2(CCS(=O)(=O)c2ccccc2)C1=O,1.14,0.852,0.0814,0.201,1.47,1.61,1.35,-0.908 (inactive),0.932,-0.226,1.55,0.601 (inactive),0.546 (inactive),5.35 (inactive),2.29,0.557 (inactive),0.319,1.33,1.05,0.124
OCCCC1=CC(c2ccc(CN3CCCC3)cc2)N(Cc2cccc(OC(F)(F)F)c2)CC1 (stereo not given),0.373,0.134,-0.0853,0.0263,-0.546,0.0603,0.0735,0.372 (inactive),-0.176,-0.236,-0.688,-2.01 (inactive),-14.9 (active),-2.62 (inactive),0.203,-0.987 (inactive),0.0029,0.123,-0.752,-0.181
CC(C)(C)N1CC=CC23O[C@@H]4C=CCOC(=O)[C@@H]4[C@H]2C(=O)N(CCO)[C@@H]3C1=O (stereo not given in full),0.56,-0.483,-0.206,-0.437,-0.638,1.87,1.66,0.639 (inactive),-0.633,-0.274,0.717,0.573 (inactive),-0.0445 (inactive),0.514 (inactive),1.34,-0.594 (inactive),-0.284,-1.6,-0.337,-0.205
C=CCN1C(=O)[C@@]2(O[C@@H](CCn3cc([C@H](O)c4ccccc4)nn3)[C@H]([Si](C)(C)c3ccc(OC)cc3)[C@H]2C)c2cc(N3C(=O)c4cccc5cccc3c45)ccc21,0.241,-0.477,-0.151,-0.215,-0.902,0.548,0.482,-1.04 (inactive),-0.365,-0.271,0.183,0.584 (inactive),1.18 (inactive),1.31 (inactive),1.5,-0.76 (inactive),-0.189,-0.684,-0.193,-0.199
COC(=O)C(CC#Cc1ccc2c(c1)[C@]1(C(=O)N2)[C@H](C(=O)N2CCc3cc(OC)c(OC)cc3C2)[C@H]2C(=O)O[C@H](c3ccccc3)[C@H](c3ccccc3)N2[C@@H]1c1ccccc1OCCO)C(=O)OC,-0.385,1.03,-0.0037,0.738,1.15,1.67,1.25,1.31 (inactive),0.529,-0.0346,1.54,2.06 (inactive),1.54 (inactive),3.78 (inactive),3.06,0.49 (inactive),-0.0862,1.36,1.07,0.0457
CCOC(=O)C1=CC[C@@H](c2ccccc2)N(S(=O)(=O)c2ccc(C)cc2)[C@H]1c1ccccc1I,-0.312,0.215,0.162,0.571,1.48,1.05,1.12,-2.08 (inactive),1.92,0.0662,0.98,-0.323 (inactive),0.666 (inactive),0.607 (inactive),2.63,-0.162 (inactive),0.52,0.22,1.06,0.0321
